# Measured values published in PubChem BioAssay (NCATS).
# Inconclusive results are not listed. A call without a number means that no potency is given here. The source made the active and inactive calls. Unless noted, the call rests on the fitted dose curve.
# Legend:
# [1] = Cytotoxicity counterscreen for inhibitors of SARS-CoV-2 cell entry (AID 1645845); settings: outcome: dose series up to 57.1 µM unless noted; further: nearly all actives have a fitted effect of over 50% in size; further: potency means the concentration at half of the fitted maximal effect
# Summary of the method: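 48 h compound treatment (after 1 h preincubation), HEK293-ACE2 cells, 37 C/5% CO2; ATP luminescence endpoint; normalized to cell wells and media blanks.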
# [2] = Primary qHTS to identify inhibitors of SARS-CoV-2 cell entry (AID 1645846); settings: SARS-CoV-2 pseudovirus cell entry assay, luminescence; activity change, negative = inhibition: at 57.1 µM (top of the series) unless noted; further: nearly all actives have a fitted effect of over 45% in size; further: potency means the concentration at half of the fitted maximal effect
# Summary of the method: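 Data are normalized to wells receiving SARS-CoV-2-S pseudoparticles and those given bald particles. Entry signal was luciferase luminescence in stable hACE2 Expi293F cells, 48 hr post-infection, after 1 hr compound pretreatment.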
# [3] = VSVG counterscreen qHTS to identify inhibitors of SARS-CoV-2 cell entry (AID 1645847); further: potency means the concentration at half of the fitted maximal effect; nearly all actives have a fitted effect of over 65% in size
# Summary of the method: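 Counterscreen using VSV-G (not spike) pseudotyped MLV particles on ACE2-expressing Expi293F cells after 1 h compound preincubation; infection ran 48 h at 37 °C. Data normalized to VSV-G PP and bald-PP wells.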
# [4] = target: Glutathione peroxidase 1 (Homo sapiens) (UniProt P07203); experiment: Primary qHTS Assay for Inhibitors of Recombinant Selenoprotein Glutathione Peroxidase 1 (GPX1) (AID 1845191; active means well fitted curve in the direction sought with a large enough effect; an effect the other way counts as inactive or inconclusive; further: nearly all actives have a fitted effect of over 65% in size)
# Summary of the method: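 10 nM GPX1 + cpd, 30 min RT; start w/ 1 mM GSH, 0.5 mM cumene hydroperoxide, 0.5 mM NADPH, 100 nM GR, 0.01% BSA; buffer 50 mM Tris-HCl pH 7.5, 2 mM EDTA, 150 mM NaCl; Fl 340/450, 0 & 15 min.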
# [5] = target: Phospholipid hydroperoxide glutathione peroxidase GPX4 (Homo sapiens) (UniProt P36969); experiment: Primary qHTS Assay for Inhibitors of Recombinant Selenoprotein Glutathione Peroxidase 4 (GPX4) (AID 1845192; active means well fitted curve in the direction sought with a large enough effect; an effect the other way counts as inactive or inconclusive; further: nearly all actives have a fitted effect of over 65% in size)
# Summary of the method: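 NADPH consumption, followed by fluorescence at 340/450 nm between 0 and 15 min, reports GPX4 activity via coupled glutathione reductase (100 nM). Enzyme 200 nM was pre-exposed to compound 30 min; 0.5 mM cumene hydroperoxide and 1 mM GSH served as substrates.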
# [6] = qHTS drug screen for cell cycle checkpoint inhibitors in PARPi-resistant BRCA-mutant ovarian cancer cell lines. (AID 1963452); settings: PEO1/OlaR viability, CellTiter-Glo luminescence, 96 h, stronger effect = lower value
# Summary of the method: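 PEO1, PEO4 and PEO1/OlaR ovarian cancer cells, 600 per well, exposed 96 h at 37C to a dilution series. Viability read by CellTiter-Glo luminescence, normalized to DMSO and empty wells; activity summarized as Z-AUC.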
# [7] = target: Nuclear receptor subfamily 1 group I member 3 (Homo sapiens) (UniProt Q14994); experiment: Primary qHTS for antagonist of constitutive androstane receptor (CAR) against the NCATS DSHEA and TCM libraries (AID 1794836; active means well fitted curve in the direction sought with a large enough effect; an effect the other way counts as inactive or inconclusive;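 further: HepG2 cells stably expressing hCAR with CYP2B6 luciferase reporter stimulated by CITCO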)
# Summary of the method: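 Antagonist mode: CAR reporter luminescence (ONE-Glo) in HepG2-CYP2B6-hCAR cells stimulated with 48 uM CITCO (final) over 24 h at 37 C, compounds titrated; viability read first by CellTiter-Fluor fluorescence.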
# [8] = KB-8-5-11 P-gp reporter qHTS against the NCATS DSHEA and TCM libraries (AID 1919977; active means well fitted curve in the direction sought with a large enough effect; an effect the other way counts as inactive or inconclusive)
# Summary of the method: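 Cells were seeded, allowed ~4 h to attach, dosed by pin tool (substance titrations), incubated ~72 h at 37C, then lysed with CellTiter-Glo for 30 min at room temperature before luminescence reading.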
# [9] = Validation screen for inhibitors of Lassa infection (AID 463096)
# [10] = Primary qHTS for inhibitors of nuclear receptor binding SET domain protein 2 (NSD2) in an isogenic RCH-ACV NSD2 p.E1099K mutant (9B) (AID 1645876; active means well fitted curve in the direction sought with a large enough effect; an effect the other way counts as inactive or inconclusive; further: nearly all actives have a fitted effect of over 70% in size)
# [11] = Primary qHTS for inhibitors of nuclear receptor binding SET domain protein 2 (NSD2) in an RCH-ACV wild type WT cells (2C) (AID 1645877; active means well fitted curve in the direction sought with a large enough effect; an effect the other way counts as inactive or inconclusive; further: nearly all actives have a fitted effect of over 70% in size)
# [12] = target: Alpha-galactosidase (Coffea arabica) (UniProt Q42656); experiment: Counterscreen for Glucocerebrosidase Inhibitors: qHTS Assay for Coffee Bean alpha-Galactosidase at pH 4.5 (AID 957; active means well fitted curve in the direction sought with a large enough effect; an effect the other way counts as inactive or inconclusive)
# Summary of the method: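 Coffee bean enzyme (2 nM) with 80 uM 4-methylumbelliferyl alpha-D-galactopyranoside in 50 mM citric acid, 0.005% Tween-20, pH 4.5, 20 min at room temperature; compounds 0.7 nM–77 uM. Stopped at pH 10, fluorescence 365/440 nm; AC50 from Hill fits.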
# [13] = MultiTox-Fluor Cytotoxicity Assay - LYMP1-002 - Dead Cells (AID 960; active means well fitted curve in the direction sought with a large enough effect; an effect the other way counts as inactive or inconclusive; further: potency means the concentration at half of the fitted maximal effect; nearly all actives have a fitted effect of over 60% in size)
# Summary of the method: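 Human lymphoblastoid LYMP1-002 cells, 2500/well, treated 16 h at 37 C; dead-cell protease cleavage of bis-AAF-R110 read by fluorescence (485/520); normalized to DMSO and 15 uM tetraoctylammonium bromide; AC50 from Hill fit.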
# [14] = measured here: PEO1 parental Z-AUC
# Sequence of Glutathione peroxidase 1 (Homo sapiens) (P07203 whole entry, looked up): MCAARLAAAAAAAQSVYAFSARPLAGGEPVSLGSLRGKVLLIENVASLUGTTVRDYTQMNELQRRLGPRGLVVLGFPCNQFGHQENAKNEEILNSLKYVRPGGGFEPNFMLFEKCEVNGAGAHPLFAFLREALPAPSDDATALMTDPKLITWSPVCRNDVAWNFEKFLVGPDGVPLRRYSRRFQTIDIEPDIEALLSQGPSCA
# Sequence of Phospholipid hydroperoxide glutathione peroxidase GPX4 (Homo sapiens) (P36969 whole entry, looked up): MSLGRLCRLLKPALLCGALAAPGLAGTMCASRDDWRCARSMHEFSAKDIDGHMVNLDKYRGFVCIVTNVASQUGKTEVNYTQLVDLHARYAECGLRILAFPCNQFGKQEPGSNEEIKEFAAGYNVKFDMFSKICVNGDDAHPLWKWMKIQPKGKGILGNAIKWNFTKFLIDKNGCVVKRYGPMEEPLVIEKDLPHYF
# Sequence of Nuclear receptor subfamily 1 group I member 3 (Homo sapiens) (Q14994 whole entry, looked up): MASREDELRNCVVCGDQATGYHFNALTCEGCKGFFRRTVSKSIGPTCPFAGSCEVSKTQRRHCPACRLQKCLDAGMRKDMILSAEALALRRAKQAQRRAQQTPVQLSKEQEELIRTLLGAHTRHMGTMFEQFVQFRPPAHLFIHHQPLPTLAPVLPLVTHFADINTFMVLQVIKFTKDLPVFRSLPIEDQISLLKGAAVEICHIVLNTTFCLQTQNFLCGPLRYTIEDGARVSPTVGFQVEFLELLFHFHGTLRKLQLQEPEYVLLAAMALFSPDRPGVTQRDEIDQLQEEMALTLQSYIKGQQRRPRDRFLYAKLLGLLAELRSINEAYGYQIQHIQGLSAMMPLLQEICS
# Sequence of Alpha-galactosidase (Coffea arabica) (Q42656 whole entry, looked up): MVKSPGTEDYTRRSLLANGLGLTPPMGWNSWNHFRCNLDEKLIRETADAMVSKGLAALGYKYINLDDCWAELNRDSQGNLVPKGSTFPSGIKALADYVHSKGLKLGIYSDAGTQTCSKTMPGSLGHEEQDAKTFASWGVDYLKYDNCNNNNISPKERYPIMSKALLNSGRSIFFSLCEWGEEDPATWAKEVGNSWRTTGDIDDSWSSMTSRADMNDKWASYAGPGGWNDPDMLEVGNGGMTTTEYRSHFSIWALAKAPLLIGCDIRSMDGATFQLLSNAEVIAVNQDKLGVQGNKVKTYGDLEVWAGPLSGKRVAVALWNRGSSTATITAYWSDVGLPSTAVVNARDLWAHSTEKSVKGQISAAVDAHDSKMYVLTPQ
smiles,measurement,setting,value
N=C(N)c1ccc2nc(-c3cc(CC(=O)N[C@@H](CC(=O)O)C(=O)O)cc(-c4cc(S(N)(=O)=O)ccc4O)c3O)[nH]c2c1,Potency,[1],inactive
same,Potency,[2],inactive
CCN1CCN(Cc2ccc(NC(=O)c3ccc(C)c(/C=C/c4cnc5[nH]ccc5c4OC)c3)cc2C(F)(F)F)CC1,Potency,[1],35.5 µM (active)
same,Potency,[2],10 µM (active)
COc1ccc(C(=O)C2CCN(CC(=O)N(Cc3nc4c(c(=O)[nH]3)COCC4)CC3CC3)CC2)cc1,Potency,[1],inactive
same,Potency,[3],8.57 µM (active)
CC1(C)C(=O)N(c2ccc(C#N)c(C(F)(F)F)c2)C(=S)N1Cc1ccc(-c2cn[nH]n2)cc1,Potency,[1],inactive
same,Potency,[4],inactive
same,Potency,[5],inactive
same,Z-AUC,[6],0.1 (inactive)
same,Z-AUC,[6]; [14],0.427
same,Z-AUC,[6]; measured here: PEO4 Z-AUC,0.68
C[C@H]1[C@H](C)CC[C@]2(C(=O)O)CC[C@]3(C)C(=CC[C@@H]4[C@@]5(C)CC[C@H](O)C(C)(C)[C@@H]5CC[C@]43C)[C@H]12,Potency,[1],inactive
same,"activity change, negative = inhibition",[2],0.662%
same,Potency,[7],inactive
OC[C@H]1O[C@@H](S[C@@H]2O[C@H](CO)[C@H](O)[C@H](n3cc(-c4cccc(F)c4)nn3)[C@H]2O)[C@H](O)[C@@H](n2cc(-c3cccc(F)c3)nn2)[C@H]1O,Potency,[1],inactive
same,"activity change, negative = inhibition",[2],2.64%
NS(=O)(=O)c1ccc(Cc2c(-c3cccc(-c4ccccc4)c3)nn(-c3nc(C(=O)O)cs3)c2CC2CC2)cc1,Potency,[1],inactive
same,"activity change, negative = inhibition",[2],-32.8%
same,Potency,[3],8.57 µM (active)
COc1cc(-c2cn(C)c(=O)c3cnccc23)cc(OC)c1CN(C)C,Potency,[1],inactive
same,Potency,[2],inactive
CC1=C(/C=C/C(C)=C/C=C/C(C)=C/C=C/C=C(C)/C=C/C=C(C)/C=C/C2=C(C)CCCC2(C)C)C(C)(C)CCC1,Potency,[1],inactive
same,"activity change, negative = inhibition",[2],-16.6%
same,Potency,[7],inactive
same,Potency,[8],inactive
C[C@@H]1[C@H](O)[C@@H](C)/C=C/C=C/C=C/C=C/C=C/C=C/C=C/[C@H](O[C@@H]2O[C@H](C)[C@@H](O)[C@H](N)[C@@H]2O)C[C@@H]2O[C@](O)(C[C@@H](O)C[C@@H](O)[C@H](O)CC[C@@H](O)C[C@@H](O)CC(=O)O[C@H]1C)C[C@H](O)[C@H]2C(=O)O,Potency,[1],inactive
same,Potency,[2],inactive
N[C@@H]1CN(c2c(F)cc3c(=O)c(C(=O)O)cn([C@@H]4C[C@@H]4F)c3c2Cl)CC12CC2,Potency,[1],inactive
same,"activity change, negative = inhibition",[2],-5.2%
C[C@H]1CC2[C@@H]3CCC4=CC(=O)C=C[C@]4(C)[C@@]3(F)[C@@H](O)C[C@]2(C)[C@@]1(O)C(=O)CO (stereo not given in full),Potency,[9],inactive
same,Potency,[1],inactive
same,Potency,[2],inactive
C[C@H]1[C@H](C)CC[C@]2(C(=O)O)CC[C@]3(C)C(=CC[C@@H]4[C@@]5(C)C[C@@H](O)[C@H](O)[C@@](C)(CO)[C@@H]5CC[C@]43C)[C@H]12,Potency,[1],inactive
same,Potency,[8],inactive
O=C(O)[C@H](CC(=O)N1C[C@H]2CCCC[C@H]2C1)Cc1ccccc1,Potency,[1],inactive
same,"activity change, negative = inhibition",[2],-3.3%
CC1(C)CC(O)CC(C)(C)N1O,Potency,[1],inactive
same,"activity change, negative = inhibition",[2],-11.7%
same,Potency,[10],inactive
same,Potency,[11],inactive
same,Potency,[4],inactive
same,Potency,[5],inactive
same,Z-AUC,[6],0.107 (inactive)
same,Z-AUC,[6]; [14],0.652
same,Z-AUC,[6]; measured here: PEO4 Z-AUC,0.604
C[C@H](Nc1ncnc2nc[nH]c12)c1cc2ccc(F)cc2nc1-c1ccccn1,Potency,[1],inactive
same,"activity change, negative = inhibition",[2],-9.43%
Clc1cc2c(NC3CCCC3)nnc(-c3ccncc3)c2cc1Cl,Potency,[1],inactive
same,Potency,[2],inactive
CCC(=O)OCC(=O)C1(OC(=O)CC)C(C)CC2C3CCC4=CC(=O)C=CC4(C)C3(F)C(O)CC21C (stereo not given),Potency,[1],inactive
same,"activity change, negative = inhibition",[2],-47%
same,Potency,[3],1.92 µM (active)
COc1ccc(-c2c(C)nn3c(NCCN4CCOCC4)cc(C)nc23)cc1OC,Potency,[1],inactive
same,"activity change, negative = inhibition",[2],3.31%
CC(=O)O/N=C1/C(c2c(O)[nH]c3cc(Br)ccc23)=Nc2ccccc21,Potency,[1],inactive
same,Potency,[2],inactive
CCc1ccc(N(CC(C)C)S(=O)(=O)c2ccc(OCC3CCOCC3)c(CO)c2)cc1,Potency,[1],inactive
same,"activity change, negative = inhibition",[2],-88.5%
same,Potency,[3],24.1 µM (active)
N#Cc1ccc(Cn2cncc2CN2CCN(c3cccc(Cl)c3)C(=O)C2)cc1,Potency,[1],inactive
same,Potency,[2],inactive
CC(C)OC(=O)[C@H](C)N[P@](=O)(OC[C@H]1O[C@@H](n2ccc(=O)[nH]c2=O)[C@](C)(F)[C@@H]1O)Oc1ccccc1,Potency,[1],inactive
same,Potency,[3],30.4 µM (active)
CON(C)C(=O)N1N=C(c2cc(F)ccc2F)S[C@@]1(CCCN)c1ccccc1,Potency,[1],inactive
same,"activity change, negative = inhibition",[2],-86.6%
same,Potency,[3],0.0241 µM (active)
CN(CCOc1ccc(C[C@H](Nc2ccccc2C(=O)c2ccccc2)C(=O)O)cc1)c1ccccn1,outcome,[12],inactive
same,Potency,[9],inactive
COc1cc(/C=C/C(=O)CC(=O)/C=C/c2ccc(O)c(OC)c2)ccc1O,Potency,[13],31.6 µM (active)
